Test results reported in ChEMBL document CHEMBL3988442, “University of Dundee, Small-Polar-MMV Screening Library” (2021).
“And” between values parts separate entries of the source, which are not always exact repeats. Identical values can stand only once. Screen size: about 38,000 compounds; about 1,200 (3.2%) showed an effect of 50% or more. The median lay at about -58%. This excerpt belongs to a sample that is enriched for strong results.

System: Plasmodium falciparum
Assay: Calibr Malaria Delayed Death Assay SOP
Format: functional, organism-based
Set-up: scale not given: in the data most compounds retested in dose-response had high values
Conditions: concentration 4.99e-06 (unit not given; other assays of the set use mol/L)

| Compound | Percent Effect | Percent Effect (4.99 µM) |
| --- | --- | --- |
| CCCn1nnc(NCc2cc(Br)cc(Br)c2OC)n1 | -108.1% | – |
| Cc1cc(F)ccc1S(=O)(=O)NCC(O)c1cccn1C (stereo not given) | -27.19% | – |
| N#Cc1ccc(N2CCCC3(CCN(c4cccnc4)CC3)C2)cc1.O=C(O)C(F)(F)F | -71.51% | – |
| CC(C(=O)N1CCc2sccc2C1)N1CCC(N2CCCC2)CC1 (stereo not given) | 51.04% | – |
| N#Cc1ccc(CNC(=O)NC2CCN(c3ncccn3)CC2)cc1 | -82.81% | – |
| CCN1CCC(CNc2nccc(C)n2)(N(C)C)CC1 | -52.36% | – |
| CCc1cnc(CN(C)C2CCN(CCCS(=O)(=O)NC)C2)o1 (stereo not given) | -85.83% | – |
| Cc1ccc(OC2(C(=O)N(C)Cc3ccoc3)CCNCC2)cc1 | 63.87% | – |
| Cc1cnc(N2C[C@H]3CCN(CC4CC4)C[C@@H]3C2)nc1.O=C(O)C(F)(F)F | 37.51% | – |
| Clc1ccccc1-c1cc(CNc2ncnc3c2CCNCC3)no1 | 79.72% | – |
| CC(=O)NCCNC(=O)C(c1ccccc1C)N(C)C (stereo not given) | -142.6% | – |
| CCn1cc(C(=O)NCc2cccnc2N(C)Cc2ccccc2)cn1 | -74.6% | – |
| CN(Cc1ccco1)C[C@H]1OC[C@@H]2CCN(Cc3ccncc3)C[C@@H]21.O=C(O)C(F)(F)F.O=C(O)C(F)(F)F.O=C(O)C(F)(F)F | -2.031% | – |
| Cc1csc(C2CCCCN2C(=O)c2cc(C(C)C)[nH]n2)n1 (stereo not given) | 75.22% | – |
| CCN1CCC2(C=C(C(=O)N(C)C)c3ccccc32)CC1.O=C(O)C(F)(F)F | -5.162% | – |
| CCOCC(=O)Nc1cccnc1-n1ccnc1C | -153.7% | – |
| Cn1cnc(S(=O)(=O)N2C[C@@H]3CC[C@H](C2)N(Cc2ccccn2)C3)c1 | -132.7% | – |
| CCOc1ccc(OCC)c(NCc2cc(C)on2)c1 | -105.8% | – |
| CN(Cc1ccccc1)CC1CC2(CO1)CN(Cc1nccs1)C2 (stereo not given) | 3.92% | – |
| CC(C)[C@H](CO)Nc1nccc(-c2c[nH]nc2-c2ccncc2)n1 | 83.09% | – |
| Cc1ncsc1-c1nnc(C2CCN(Cc3ccccc3Cl)CC2)o1 | -108% | – |
| Cc1cc(-c2cccc3c2CCNC3)cnc1-n1cnnc1 | -23.79% | – |
| CCn1cc(S(=O)(=O)N2CCCC2c2ccc(C)o2)cn1 (stereo not given) | -154.6% | – |
| Cn1cc(CN2CCCC(CCc3ccccc3C(F)(F)F)C2)cn1 (stereo not given) | 87.33% | – |
| c1cc(CNCc2ccnc(N3CCCC3)c2)c2c(c1)OCO2 | -28.94% | – |

| Compound | Percent Effect | Percent Effect (4.99 µM) |
| --- | --- | --- |
| Cc1nn(C)c(C)c1CCC(=O)N1CCc2sccc2C1 | -11.91% | – |
| CC(C)[C@@H]1CN(C(=O)CN(C)Cc2ccccc2)C[C@H]1C(=O)O | -22.97% | – |
| CS(=O)(=O)NC1CC2(CCN(CC3CC3)CC2)Oc2ccccc21.O=C(O)C(F)(F)F (stereo not given) | -15.02% | – |
| CCc1ccc2nc(C)cc(C(=O)N[C@@H]3CNC[C@H]3O)c2c1 | -23.23% | – |
| Cn1cc(N2CCCC(NCc3cccc4c3OCCCO4)C2)cn1 (stereo not given) | -37.41% | – |
| Cc1cnc(-n2cnnc2)c(-c2cccc3c2CCNC3)c1 | -33.7% | – |
| CC(C)N(C)Cc1cnc2n1CCN(Cc1cccc(C#N)c1)C2 | 10.5% | – |
| O=C(NCc1ncc[nH]1)c1c(F)cccc1I | -135.9% | – |
| O=C(Nc1nccs1)C1CCCN1Cc1ccccn1 (stereo not given) | 93.51% | – |
| CCC[C@H]1CN(c2nc(CO)cs2)C[C@@H]1NC(=O)C1CCC1 | 1.552% | – |
| Cc1cnn(CCNCC(=O)NCCOc2ccc(Cl)cc2)c1 | -0.9504% | – |
| Cc1cnc(N2CCN(C)CC2)nc1-c1ccnn1C | -103.6% | – |
| Fc1ccc(CN2Cc3nccn3CC(CN3CCOCC3)C2)cc1.O=C(O)C(F)(F)F.O=C(O)C(F)(F)F (stereo not given) | -18.4% | – |
| CCCNS(=O)(=O)c1ccc2[nH]c(=O)cc(C)c2c1 | -19.76% | – |
| Cc1nc(N2CCCC2)nc2c1CCN(C(=O)N(C)C)CC2 | -58.26% | – |
| Cc1cn2c(n1)C(CNCC1=Cc3cc(Cl)ccc3OC1)CCC2 (stereo not given) | 87.8% | – |
| CC[C@H]1CN2CC[C@H]1C[C@@H]2CNCc1ccc2c(c1)OCO2 | 60.86% | – |
| Cc1cc(S(=O)(=O)N2C[C@H](C3CC3)[C@@H](N)C2)c(C)s1 | 85.63% | – |
| Cc1cnc(N2CCC3(CC2)CC3CN(C)Cc2cccnc2)nc1.O=C(O)C(F)(F)F.O=C(O)C(F)(F)F (stereo not given) | -34.71% | – |
| Cn1nc(CN2CCCCC(N)C2)c2c(Cl)cccc21 (stereo not given) | 65.71% | – |
| O=C1c2ccccc2C(=O)N1CC(O)Cn1nc(-c2cccs2)oc1=O (stereo not given) | 1.705% | – |
| COc1ccccc1C(=O)Nc1nc2c(s1)CN(S(=O)(=O)C1CC1)CC2 | -86.55% | – |
| Cc1ccc2c(c1)CCC21CCN(C(=O)CN(C)C)CC1.O=C(O)C(F)(F)F | 50.73% | – |
| CN(C)C(=O)CC1CC2(CCN(Cc3ccco3)CC2)c2ccccc21.O=C(O)C(F)(F)F (stereo not given) | 24.78% | – |
| CN(C)CCN(Cc1ccc(C(F)(F)F)cc1)C(=O)c1cc[nH]n1 | 33.3% | – |

| Compound | Percent Effect | Percent Effect (4.99 µM) |
| --- | --- | --- |
| CCc1nn(C)c(Cl)c1CN1CCCC2(CC1)CN(C)C(=O)O2 (stereo not given) | -46.66% | – |
| O=C(O)C(F)(F)F.O=C(O)C(F)(F)F.c1cc2c(cc1CN1CC[C@H]3CO[C@H](CN4CCCC4)[C@H]3C1)OCO2 | 77.9% | – |
| COC(=O)c1ncccc1N1CCC(C(O)c2ccccc2)CC1 (stereo not given) | -12.82% | – |
| COc1cccc(C(=O)N2CCN(CC(O)c3ccccc3)CC2)c1 (stereo not given) | -38.78% | – |
| CS(=O)(=O)N1CCOCC2(CCN(C(=O)c3ccncc3)CC2)C1.O=C(O)C(F)(F)F | -27.09% | – |
| Cc1cccc(C(=O)N2CCCn3cnc(CN4CCCC4=O)c3C2)n1 | -0.7301% | – |
| O=C(NCC1CC1)[C@@H]1CC[C@@H]2[C@@H](CCN2Cc2ccc(F)c(F)c2)O1.O=C(O)C(F)(F)F | -53.52% | – |
| O=C(NCCCn1cccn1)C1(c2cccc(Cl)c2)CC1 | -36.51% | – |
| CCN(CC)S(=O)(=O)NC1CCN(c2ccc(OC)cc2)CC1 | -62% | – |
| CCOc1c(F)cccc1C(=O)N(CC)C(C)c1cccnc1 (stereo not given) | -44.59% | – |
| O=C(CN1CCCC1Cn1cncn1)Nc1ccnn1C1CCCC1 (stereo not given) | -46.57% | – |
| CCC(c1ccncc1)N(C)S(C)(=O)=O (stereo not given) | -63.43% | – |
| C[C@@H](O)CNc1c(NCc2ccco2)c(=O)c1=O | -66.82% | – |
| COc1ccc(OC)c(NC(=O)c2cc3c([nH]c2=O)CCCC3=O)c1 | -53.3% | – |
| C[C@H]1C[C@@H]2CCN(C(=O)c3cnccn3)C[C@H]2O1 | -123.8% | – |
| Cc1cc(C)c(Cn2cncn2)cc1CN1CCC(CN)C1 (stereo not given) | 68.64% | – |
| COc1ccc(NCC(=O)NCC(=O)N2CCCC2)c(C(F)(F)F)c1 | -93.16% | – |
| CC(=O)NCC(=O)N1CCCC(C(=O)c2ccc(C(C)(C)C)cc2)C1 (stereo not given) | -127.3% | – |
| Cc1ccsc1C(Cc1ccccc1)NC(=O)CSCC(N)=O (stereo not given) | -15.45% | – |
| CC(NC(=O)CSCC(N)=O)c1ccc(Oc2ccccc2)cc1 (stereo not given) | -26.87% | – |
| CCc1nc(CN2CCCC(N(C)Cc3cnc(C)cn3)C2)no1 (stereo not given) | -35.57% | – |
| CCCn1cc(-c2cc(C(=O)N(C)C)c3ccc(C)cc3n2)cn1 | – | -45.66% and -43.3% |
| COCCN1CCN(Cc2c(C)noc2C)Cc2ccc(C)nc21.O=C(O)C(F)(F)F.O=C(O)C(F)(F)F | -62.13% | – |
| CN(C)CC1COCCN1C(=O)C1(c2cccs2)CCCC1.O=CO (stereo not given) | 30.77% | – |
| CC(C)c1cc(NC(=O)c2ccncc2)[nH]n1 | -141% | – |

| Compound | Percent Effect | Percent Effect (4.99 µM) |
| --- | --- | --- |
| CC(C)CN1CCC(NCCNc2cccnc2)CC1 | 78.75% | – |
| CC(=O)N(C)CC(=O)NC(C)c1ccc(OCCC(C)C)cc1 (stereo not given) | -42.24% | – |
| C=C(C)CN1CCN(CCC(=O)Nc2ccccc2C(N)=O)CC1 | 11.76% | – |
| Oc1cccc(CNCCC2CCCO2)c1 (stereo not given) | -6.783% | – |
| CCC(C)C(=O)N(CC(=O)OC)c1cccc(C)n1 (stereo not given) | -66.48% | – |
| CN(Cc1nnc(C2CC2)n1C)S(=O)(=O)c1ccccc1F | -15.64% | – |
| Fc1cnc(N2CCCC3(CCN(Cc4ccoc4)C3)C2)nc1.O=C(O)C(F)(F)F.O=C(O)C(F)(F)F (stereo not given) | 72.25% | – |
| Cc1cc(C)n(C2CN(CC(=O)N(C)Cc3ccco3)C2)n1 | -70.44% | – |
| Cc1nc(CN2CC[C@H](OCC3CC3)[C@@H]2Cc2cccnc2)cs1.O=C(O)C(F)(F)F.O=C(O)C(F)(F)F | 60.39% | – |
| CCn1cc(NC(=O)C2CCN(Cc3ccccc3)CC2)cn1 | -64.73% | – |
| CCOC(=O)C1=NOC(Cc2cc(OC)c3c(c2)OCO3)C1 (stereo not given) | -124.2% | – |
| Cc1nccn1C1CCCN(C(=O)c2cccc3c2OCO3)C1 (stereo not given) | -58.82% | – |
| COc1ncc(CN2C[C@@H]3CC[C@@](O)(c4ccc(C)cn4)[C@@H]3C2)cn1.O=C(O)CC(O)(CC(=O)O)C(=O)O | -80.6% | – |
| Cc1ccc([C@]2(O)CC[C@H]3CN(Cc4ccc(Cl)cc4Cl)C[C@H]32)nc1 | 64.98% | – |
| CC(CN1CCOCC1)NC(=O)NCCc1ccc(Cl)s1 (stereo not given) | -56.29% | – |
| CN(Cc1cc2cc(F)ccc2[nH]1)C(=O)C1CC(=O)N(C2CC2)C1 (stereo not given) | -1.915% | – |
| CC(O)CN1CCC(CNCc2cccc(C(N)=O)c2)CC1 (stereo not given) | -77.28% | – |
| c1cnc(N2CCCC(c3cncc(-n4ccnc4)n3)C2)nc1 (stereo not given) | -26.3% | – |
| CN(Cc1ccccc1)c1ncccc1CNC1CCCC1 | 65.38% | – |
| Cc1ccc(CNCC2Cn3nncc3CO2)s1 (stereo not given) | -76.38% | – |
| COCCCN(C)C1CCCN(Cc2noc(C3CC3)n2)C1 (stereo not given) | -38.52% | – |
| O=C(C1CCOC1)N1C[C@H]2CN(Cc3ccncc3)C(=O)[C@H]2C1.O=C(O)C(F)(F)F (stereo not given in full) | -110.3% | – |
| Cc1ccc(-c2nc(CN3CCCC3Cn3cncn3)co2)cc1 (stereo not given) | -9.69% | – |
| CCc1ccccc1CN1CCN(Cc2ncc[nH]2)[C@H]2CS(=O)(=O)C[C@H]21 | -62.66% | – |
| NC(=O)C1CCN(c2ncccc2C(=O)N2CCc3ccccc32)C1 (stereo not given) | -5.535% | – |
